Assay results published in PubChem BioAssay AID1159580 (chemical genetic matrix, 2015).
Screen size: about 5,500 compounds; about 2,000 (36%) were called active. Inconclusive results (about 18%) are left out. Rule as the data show it: active = normalized growth mostly below about 0.91 (no sharp cut-off); inconclusive = no clear call, values can overlap the other calls; inactive = mostly above about 0.92. Some of the results follow.

Test: chemical genetic growth profiling, strain panel (AID 1159580);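 also: tested at 20 µM; growth read once vehicle control cultures reached saturation at 30 °C; 1 = growth at the plate median or of vehicle wells; lower values mean less growth of the strain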
Details: growth OD

Measured: normalized growth

C[C@H](COc1ccccc1)N[C@H](C)[C@H](O)c1ccc(O)cc1
inactive: S. cerevisiae deletion strains, locus YJR043C, strain POL32, hits give low values 1.04 | S. cerevisiae deletion strains, locus YJR066W, strain TOR1, hits give low values 0.946 | S. cerevisiae deletion strains, locus YKL009W, strain mrt4, hits give low values 0.99 | S. cerevisiae deletion strains, locus YKL068W, hits give low values 0.989 | S. cerevisiae deletion strains, locus YKL085W, strain MDH1 (second series), hits give low values 0.977 | S. cerevisiae deletion strains, locus YKL085W, strain MDH1, hits give low values 0.977 | S. cerevisiae deletion strains, locus YKL160W, strain elf1, hits give low values 0.983 | S. cerevisiae deletion strains, locus YKL190W, strain CNB1, hits give low values 1 | S. cerevisiae deletion strains, locus YKR001C, strain vps1, hits give low values 1.01 | S. cerevisiae deletion strains, locus YKR026C, strain gcn3, hits give low values 0.993 | S. cerevisiae deletion strains, locus YKR091W, strain srl3, hits give low values 0.995 | S. cerevisiae deletion strains, locus YLL001W, strain dnm1, hits give low values 0.966 | S. cerevisiae deletion strains, locus YLL026W, hits give low values 1.01 | S. cerevisiae deletion strains, locus YLL041C, strain sdh2, hits give low values 0.993 | S. cerevisiae deletion strains, locus YLR027C, strain aat2, hits give low values 1.01 | S. cerevisiae deletion strains, locus YLR039C, strain RIC1, hits give low values 0.898 | S. cerevisiae deletion strains, locus YLR058C, strain SHM2, hits give low values 0.987 | S. cerevisiae deletion strains, locus YLR102C, strain apc9, hits give low values 0.99 | S. cerevisiae deletion strains, locus YLR113W, strain HOG1, hits give low values 0.962 | S. cerevisiae deletion strains, locus YLR221C, strain rsa3, hits give low values 0.974 | S. cerevisiae deletion strains, locus YLR258W, strain gsy2, hits give low values 0.997 | S. cerevisiae deletion strains, locus YLR262C, strain YPT6 (second series), hits give low values 0.929 | S. cerevisiae deletion strains, locus YLR262C, strain YPT6, hits give low values 1.04 | S. cerevisiae deletion strains, locus YLR268W, strain sec22, hits give low values 0.999 | S. cerevisiae deletion strains, locus YLR320W, strain mms22, hits give low values 0.97 | S. cerevisiae deletion strains, locus YLR330W, strain CHS5, hits give low values 0.988 | S. cerevisiae deletion strains, locus YLR342W, strain FKS1 (second series), hits give low values 1.01 | S. cerevisiae deletion strains, locus YLR342W, strain FKS1, hits give low values 0.997 | S. cerevisiae deletion strains, locus YLR357W, strain rsc2, hits give low values 0.95 | S. cerevisiae deletion strains, locus YLR370C, strain arc18, hits give low values 0.994 | S. cerevisiae deletion strains, locus YLR371W, strain rom2, hits give low values 0.98 | S. cerevisiae deletion strains, locus YLR384C, strain iki3, hits give low values 1 | S. cerevisiae deletion strains, locus YLR418C, strain cdc73, hits give low values 1.01 | S. cerevisiae deletion strains, locus YML016C, strain PPZ1, hits give low values 0.986 | S. cerevisiae deletion strains, locus YML032C, strain rad52, hits give low values 0.999 | S. cerevisiae deletion strains, locus YML120C, strain ndi1, hits give low values 0.985 | S. cerevisiae deletion strains, locus YML124C, strain tub3, hits give low values 0.983 | S. cerevisiae deletion strains, locus YMR058W, strain fet3, hits give low values 0.988 | S. cerevisiae deletion strains, locus YMR078C, strain ctf18, hits give low values 0.985 | S. cerevisiae deletion strains, locus YMR125W, strain sto1, hits give low values 0.984 | S. cerevisiae deletion strains, locus YMR129W, hits give low values 0.99 | S. cerevisiae deletion strains, locus YMR205C, strain PFK2, hits give low values 0.974 | S. cerevisiae deletion strains, locus YMR223W, strain ubp8, hits give low values 0.96 | S. cerevisiae deletion strains, locus YMR231W, strain pep5, hits give low values 1 | S. cerevisiae deletion strains, locus YMR307W, strain GAS1, hits give low values 1.05 | S. cerevisiae deletion strains, locus YNL067W, strain RPL9B, hits give low values 1 | S. cerevisiae deletion strains, locus YNL071W, strain lat1, hits give low values 1.01 | S. cerevisiae deletion strains, locus YNL128W, strain TEP1, hits give low values 0.979 | S. cerevisiae deletion strains, locus YNL183C, strain NPR1, hits give low values 0.95 | S. cerevisiae deletion strains, locus YNL209W, strain ssb2, hits give low values 0.994 | S. cerevisiae deletion strains, locus YNL233W, strain BNI4, hits give low values 0.979 | S. cerevisiae deletion strains, locus YNL248C, strain rpa49, hits give low values 0.985 | S. cerevisiae deletion strains, locus YNL250W, strain rad50, hits give low values 0.977 | S. cerevisiae deletion strains, locus YNL271C, strain bni1, hits give low values 0.993 | S. cerevisiae deletion strains, locus YNL298W, strain CLA4, hits give low values 0.989 | S. cerevisiae deletion strains, locus YNL307C, strain MCK1, hits give low values 0.988 | S. cerevisiae deletion strains, locus YNL322C, strain KRE1 (second series), hits give low values 0.998 | S. cerevisiae deletion strains, locus YNR049C, strain mso1, hits give low values 0.991 | S. cerevisiae deletion strains, locus YNR052C, strain pop2, hits give low values 0.987 | S. cerevisiae deletion strains, locus YOL012C, strain htz1 1.14 | S. cerevisiae deletion strains, locus YOL147C, strain pex11, hits give low values 0.99 | S. cerevisiae deletion strains, locus YOR001W, strain rrp6, hits give low values 1.01 | S. cerevisiae deletion strains, locus YOR061W, strain CKA2, hits give low values 0.994 | S. cerevisiae deletion strains, locus YOR069W, strain VPS5, hits give low values 0.98 | S. cerevisiae deletion strains, locus YOR070C, strain gyp1, hits give low values 0.993 | S. cerevisiae deletion strains, locus YOR080W, strain dia2, hits give low values 1 | S. cerevisiae deletion strains, locus YOR083W, strain WHI5, hits give low values 0.987 | S. cerevisiae deletion strains, locus YOR106W, strain vam3, hits give low values 0.979 | S. cerevisiae deletion strains, locus YOR136W, strain idh2, hits give low values 0.999 | S. cerevisiae deletion strains, locus YOR144C, strain elg1, hits give low values 0.999 | S. cerevisiae deletion strains, locus YOR184W, strain ser1, hits give low values 1 | S. cerevisiae deletion strains, locus YOR231W, strain MKK1, hits give low values 0.948 | S. cerevisiae deletion strains, locus YOR265W, strain rbl2, hits give low values 1.01 | S. cerevisiae deletion strains, locus YOR270C, strain vph1, hits give low values 0.978 | S. cerevisiae deletion strains, locus YOR290C, strain snf2, hits give low values 0.938 | S. cerevisiae deletion strains, locus YOR316C, strain cot1, hits give low values 0.986 | S. cerevisiae deletion strains, locus YPL051W, strain arl3, hits give low values 0.982 | S. cerevisiae deletion strains, locus YPL055C, strain LGE1, hits give low values 0.965 | S. cerevisiae deletion strains, locus YPL078C, strain atp4, hits give low values 0.993 | S. cerevisiae deletion strains, locus YPL106C, strain sse1, hits give low values 0.948 | S. cerevisiae deletion strains, locus YPL240C, strain hsp82, hits give low values 1.01 | S. cerevisiae deletion strains, locus YPL256C, strain CLN2, hits give low values 0.926 | S. cerevisiae deletion strains, locus YPR119W, strain clb2, hits give low values 0.99 | S. cerevisiae deletion strains, locus YPR141C, strain kar3, hits give low values 0.975 | S. cerevisiae deletion strains, locus YPR163C, strain tif3, hits give low values 0.989 | S. cerevisiae deletion strains, locus YPR167C, strain met16, hits give low values 0.993 | S. cerevisiae deletion strains, strain wtn01, hits give low values 0.986 | S. cerevisiae strains, strain wild type, hits give low values 0.993
